Out of some 5,500 compounds screened, about 2,000 (36%) were called active. Another 18% or so got no clear call; they are omitted. Cut-off read from the data, not from the text of the source: active = normalized growth mostly below about 0.91 (no sharp cut-off); inconclusive = no clear call, values can overlap the other calls; inactive = mostly above about 0.92. Some of the results follow.
Experiment: chemical genetic growth profiling, strain panel (AID 1159580);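 note: tested at 20 µM; growth read once vehicle control cultures reached saturation at 30 °C; 1 = growth at the plate median or of vehicle wells; lower values mean less growth of the strain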
Conditions: growth OD
[1] = S. cerevisiae deletion strains, locus YAL013W, strain DEP1, stronger effect = lower value
[2] = S. cerevisiae deletion strains, locus YBR229C, strain ROT2, stronger effect = lower value
[3] = S. cerevisiae deletion strains, locus YCL061C, strain MRC1, stronger effect = lower value
[4] = S. cerevisiae deletion strains, locus YDL101C, strain DUN1, stronger effect = lower value
[5] = S. cerevisiae deletion strains, locus YDR150W, strain NUM1, stronger effect = lower value
[6] = S. cerevisiae deletion strains, locus YEL061C, strain CIN8, stronger effect = lower value
[7] = S. cerevisiae deletion strains, locus YGR078C, strain PAC10, stronger effect = lower value
[8] = S. cerevisiae deletion strains, locus YHR030C, strain SLT2, stronger effect = lower value
[9] = S. cerevisiae deletion strains, locus YHR087W, strain rtc3, stronger effect = lower value
[10] = S. cerevisiae deletion strains, locus YJL187C, strain SWE1, stronger effect = lower value
[11] = S. cerevisiae deletion strains, locus YJR043C, strain POL32, stronger effect = lower value
[12] = S. cerevisiae deletion strains, locus YJR075W, strain HOC1, stronger effect = lower value
[13] = S. cerevisiae deletion strains, locus YLR039C, strain RIC1, stronger effect = lower value
[14] = S. cerevisiae deletion strains, locus YLR058C, strain SHM2 (second series), stronger effect = lower value
[15] = S. cerevisiae deletion strains, locus YLR085C, strain ARP6, stronger effect = lower value
[16] = S. cerevisiae deletion strains, locus YLR262C, strain YPT6, stronger effect = lower value
[17] = S. cerevisiae deletion strains, locus YML094W, strain GIM5, stronger effect = lower value
[18] = S. cerevisiae deletion strains, locus YMR219W, strain ESC1, stronger effect = lower value
[19] = S. cerevisiae deletion strains, locus YNL128W, strain TEP1, stronger effect = lower value
[20] = S. cerevisiae deletion strains, locus YNL153C, strain GIM3, stronger effect = lower value
[21] = S. cerevisiae deletion strains, locus YNL298W, strain CLA4 (second series), stronger effect = lower value
[22] = S. cerevisiae deletion strains, locus YNL322C, strain KRE1, stronger effect = lower value
[23] = S. cerevisiae deletion strains, locus YNR030W, strain Alg12, stronger effect = lower value
[24] = S. cerevisiae deletion strains, locus YOL006C, strain TOP1, stronger effect = lower value
[25] = S. cerevisiae deletion strains, locus YPL055C, strain LGE1, stronger effect = lower value
[26] = S. cerevisiae deletion strains, locus YPL241C, strain CIN2, stronger effect = lower value
[27] = S. cerevisiae deletion strains, locus YPR135W, strain CTF4, stronger effect = lower value
[28] = S. cerevisiae strains, strain wild type, stronger effect = lower value
[29] = S. cerevisiae deletion strains, locus YMR263W, strain SAP30, stronger effect = lower value
[30] = S. cerevisiae deletion strains, locus YMR307W, strain GAS1, stronger effect = lower value

Measured: normalized growth

O=C(CSCc1c(F)cccc1Cl)Nc1ccc(F)c(Cl)c1
active: [1] 0.883 | [2] 0.834 | [3] 0.869 | [6] 0.881 | [7] 0.872 | S. cerevisiae deletion strains, locus YGR229C, strain SMI1, stronger effect = lower value 0.913 | [8] 0.194 | [9] 0.811 | [10] 0.875 | [11] 0.909 | [12] 0.794 | S. cerevisiae deletion strains, locus YKL190W, strain CNB1, stronger effect = lower value 0.802 | [13] 0.607 | [14] 0.908 | [15] 0.561 | [16] 0.595 | [17] 0.826 | [18] 0.891 | [21] 0.773 | [23] 0.752 | [25] 0.75 | [26] 0.781 | [27] 0.441 | [28] 0.87
inactive: [4] 0.956 | [5] 0.83 | [19] 0.928 | [20] 0.935 | [22] 0.946 | [24] 0.953

N#C/C(NCc1cccs1)=C(\C#N)NCc1c(F)cccc1Cl
inactive: [1] 0.958 | [2] 0.977 | [3] 0.97 | [4] 0.979 | [5] 0.899 | [6] 0.998 | [7] 0.973 | [8] 0.919 | [9] 0.991 | [10] 1 | [11] 0.988 | [12] 0.97 | [13] 0.939 | [14] 0.972 | [15] 0.957 | [16] 0.969 | [17] 0.964 | [18] 0.986 | [29] 0.947 | [30] 0.919 | [20] 0.993 | [21] 0.959 | [22] 0.969 | [23] 0.964 | [24] 1.01 | [26] 0.973 | [27] 0.962

Cn1c(CSCC(=O)Nc2ccccc2)n[nH]c1=S
inactive: [1] 1.01 | [2] 1.01 | [3] 1.02 | [4] 1.02 | [5] 1.02 | [6] 1 | [7] 0.999 | [8] 1.09 | [9] 1.01 | [11] 1.02 | [12] 0.991 | [13] 1 | [14] 1 | [15] 0.966 | [16] 1.01 | [17] 0.994 | [18] 0.993 | [29] 1.02 | [19] 0.994 | [20] 1.02 | [21] 1.03 | [22] 0.99 | [23] 1 | [25] 1.03 | [26] 1 | [27] 1.07 | [28] 0.981

O=C(CSCc1c(F)cccc1Cl)NC1Cc2ccccc2C1
active: [30] 0.628
inactive: [1] 0.984 | [2] 0.973 | [4] 0.995 | [5] 0.959 | [6] 0.949 | [7] 0.978 | [8] 0.776 | [9] 0.962 | [11] 0.991 | [12] 0.944 | [13] 0.925 | [14] 0.973 | [15] 0.906 | [16] 0.964 | [17] 0.956 | [18] 0.97 | [29] 0.991 | [19] 0.988 | [20] 0.977 | [21] 0.944 | [22] 0.973 | [23] 0.943 | [25] 0.944 | [26] 0.938 | [27] 0.76
